Experimental data: PubChem BioAssay (Tox21)
Results filed as inconclusive are left out. Active and inactive are the calls of the source. Unless noted, calls come from the whole dose curve; as a rule, active = well fitted curve in the direction sought with a large enough effect in the repeat runs; inconclusive = weak or mixed curves; inactive = no such curve, though single readings can be large; an effect the other way counts as inactive or inconclusive.

What was measured:
[1] = qHTS assay for small molecule agonists of the p53 signaling pathway (AID 651631; calls by dose curve; note: nearly all actives have a fitted effect of over 15% in size)
Outline: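 Quantitative high-throughput format: 4,000 p53RE-bla HCT-116 cells/well, 5 h pre-incubation, 16 h compound exposure at 37 °C, 2 h room-temperature substrate step, fluorescence intensity measured.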

[2] = qHTS assay for small molecules that induce genotoxicity in human embryonic kidney cells expressing luciferase-tagged ATAD5 (AID 651632); note: nearly all actives have a fitted effect of over 15% in size
Outline: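 Test compounds were delivered by pin tool onto HEK293T reporter cells (2,000/well) expressing ATAD5 fused to luciferase. After 16 hr at 37C, 5% CO2, Amplite was added for 30 min at room temperature and luminescence was measured.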

[3] = qHTS assay for small molecule agonists of the p53 signaling pathway - cell viability (AID 651633; calls by dose curve;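 note: p53RE-bla HCT reporter cells with a stable beta-lactamase p53 reporter; series mostly up to about 83 µM; nearly all actives have a fitted effect of over 30% in size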)
Outline: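 Viability counter-read: CellTiter-Glo luminescence (30 min, room temperature) in the same p53RE-bla plates. These plates had been exposed to compounds for 16 h at 37 C.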

[4] = qHTS assay for small molecules that induce genotoxicity in human embryonic kidney cells expressing luciferase-tagged ATAD5 - cell viability (AID 651634; calls by dose curve; note: nearly all actives have a fitted effect of over 25% in size)
Outline: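 Quantitative high-throughput format. HEK293T cells expressing ATAD5 fused to luciferase were plated at 2,000 cells/well and treated 15.5 hr with compound versus DMSO. Viability was determined by fluorescent live-cell protease substrate, 30 min at 37C.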

[5] = qHTS assay for small molecule disruptors of the mitochondrial membrane potential - cell viability (AID 720634; calls by dose curve;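 note: human HepG2 liver cancer cells; series mostly up to about 83 µM; nearly all actives have a fitted effect of over 20% in size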)
Outline: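 Same-well counter-screen: following the MMP dye addition, CellTiter-Glo was added to 1 hr compound-treated HepG2 cells and luminescence read after 30 min at room temperature.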

[6] = qHTS assay for small molecule disruptors of the mitochondrial membrane potential (AID 720635)
Outline: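 Mitochondrial membrane potential tracked with Mito-MPS dye, red aggregates (ex 540/em 590 nm) against green monomers (ex 490/em 535 nm). Compound treatment 1 hr at 37C, dye 30 min in HepG2.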

[7] = qHTS assay to test for compound auto fluorescence at 590 nm (red) in HepG2 cells (AID 720674)
Outline: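 Red autofluorescence (Ex/Em 540/590 nm, Rose Bengal sodium equivalents) was measured in HepG2 cells, 2,000 per well in MEM plus 10% FBS, plated overnight at 37 C. Readings were taken 1 hr after adding 23 nL compound or DMSO, at 37 C and 5% CO2.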

[8] = qHTS assay to test for compound auto fluorescence at 535 nm (green) in HepG2 cells (AID 720675)
[9] = qHTS assay to test for compound auto fluorescence at 460 nm (blue) in HEK293 cells (AID 720678)
Outline: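 HEK293 cells (2,000 per well, medium with 10% dialyzed FBS) attached for 4-5 hr at 37C, then received compound and stood overnight at 37C, 5% CO2. Blue fluorescence was read at Ex/Em 405/460 nm and expressed relative to triamterene.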

[10] = qHTS assay to test for compound auto fluorescence at 590 nm (red) in HEK293 cells (AID 720679)
Outline: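 HEK293 cells (2,000/well, medium with 10% dialyzed FBS) attached for 4-5 hr at 37C, received 23 nL compound and were incubated overnight at 37C, 5% CO2. Red fluorescence was then read at 540/590nm Ex/Em, referenced to Rose Bengal sodium.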

[11] = qHTS assay to test for compound auto fluorescence at 535 nm (green) in HEK293 cells (AID 720680)
[12] = qHTS assay to test for compound auto fluorescence at 460 nm (blue) in HEK293 cell free culture (AID 720681)
Outline: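 Blue fluorescence (Ex 405/Em 460 nm, triamterene-equivalent) was read immediately after pin transfer of compound or DMSO into medium (DMEM, 10% FBS) without cells.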

[13] = qHTS assay to test for compound auto fluorescence at 535 nm (green) in HEK293 cell free culture (AID 720682)
Outline: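 Measurement is a direct plate read of green fluorescence (485 nm in, 535 nm out) after compound addition to serum-supplemented DMEM lacking cells, with fluorescein used to express intensities.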

[14] = qHTS assay to test for compound auto fluorescence at 590 nm (red) in HEK293 cell free culture (AID 720683)
Outline: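 Red-channel autofluorescence of compounds in culture medium (DMEM, 10% FBS), no cells, measured at 540/590 nm. Rose Bengal sodium is the reference fluorophore for equivalence.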

[15] = qHTS assay to test for compound auto fluorescence at 590 nm (red) in HepG2 cell free culture (AID 720684)
Outline: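 Cell-free; medium MEM + 10% FBS; compound or DMSO added by pintool; read Ex 540/Em 590 nm; Rose Bengal sodium as red reference fluorophore.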

[16] = qHTS assay to test for compound auto fluorescence at 460 nm (blue) in HepG2 cell free culture (AID 720685)
Outline: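 Cell-free plates of MEM plus 10% FBS received 23 nL compound or DMSO vehicle; blue-channel (405/460 nm) intensity scored against triamterene as reference fluorophore.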

[17] = qHTS assay to test for compound auto fluorescence at 535 nm (green) in HepG2 cell free culture (AID 720686)
[18] = qHTS assay to test for compound auto fluorescence at 460 nm (blue) in HepG2 cells (AID 720687)
Outline: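 Blue-channel autofluorescence (Ex/Em 405/460 nm, triamterene-equivalent) was measured after 1 hr compound exposure at 37 C, 5% CO2. Cells were HepG2, plated overnight at 37 C in MEM plus 10% FBS.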

[19] = molecular target: Glucocorticoid receptor (Homo sapiens) (UniProt P04150); assay: qHTS assay to identify small molecule agonists of the glucocorticoid receptor (GR) signaling pathway (AID 720691; active = well fitted activation curve with a large enough effect in the signal ratio in the repeat runs, not every such curve was filed as active; the % refers to the signal ratio)
Chain of Glucocorticoid receptor (Homo sapiens) (P04150 whole entry, looked up): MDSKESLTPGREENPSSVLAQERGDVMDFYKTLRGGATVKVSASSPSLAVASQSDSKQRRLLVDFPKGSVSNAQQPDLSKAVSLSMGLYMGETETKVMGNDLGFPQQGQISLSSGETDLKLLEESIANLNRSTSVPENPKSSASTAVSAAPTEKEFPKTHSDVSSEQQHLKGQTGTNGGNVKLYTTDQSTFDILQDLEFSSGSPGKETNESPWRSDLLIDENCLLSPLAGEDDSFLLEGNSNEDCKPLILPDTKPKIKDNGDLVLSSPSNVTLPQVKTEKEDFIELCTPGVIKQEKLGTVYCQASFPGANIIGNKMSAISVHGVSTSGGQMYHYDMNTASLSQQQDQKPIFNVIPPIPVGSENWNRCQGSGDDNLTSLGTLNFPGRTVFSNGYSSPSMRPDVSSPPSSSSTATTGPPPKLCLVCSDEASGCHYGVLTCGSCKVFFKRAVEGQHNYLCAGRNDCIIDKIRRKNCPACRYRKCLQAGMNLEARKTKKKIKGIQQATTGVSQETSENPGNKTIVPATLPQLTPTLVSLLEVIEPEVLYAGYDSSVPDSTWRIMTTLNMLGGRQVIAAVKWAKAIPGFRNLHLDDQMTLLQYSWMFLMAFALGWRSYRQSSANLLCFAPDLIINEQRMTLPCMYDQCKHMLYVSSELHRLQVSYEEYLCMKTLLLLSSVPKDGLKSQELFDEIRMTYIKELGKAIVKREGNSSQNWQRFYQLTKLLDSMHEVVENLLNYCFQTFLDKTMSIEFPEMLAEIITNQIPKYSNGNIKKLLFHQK
Outline: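 A HeLa cervical cancer line expressing GR and a glucocorticoid response element-driven beta-lactamase gene is treated with compounds for 18 h; LiveBLAzer B/G FRET substrate is then applied and fluorescence read.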

[20] = molecular target: Glucocorticoid receptor (Homo sapiens) (UniProt P04150); assay: qHTS assay to identify small molecule antagonists of the glucocorticoid receptor (GR) signaling pathway (AID 720692; active = well fitted inhibition curve with a large enough effect in the signal ratio in the repeat runs, not every such curve was filed as active; the % refers to the signal ratio)
Outline: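 GRE-bla HeLa line, dex-stimulated (5 nM final). Compound exposure 18 h, 37 C. Beta-lactamase FRET read after 2 h RT substrate.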
% is set by controls: 0 for no effect and ±100 for the full control effect.

CCOC(=O)c1cccc(N)c1
inactive: outcome [1] | Potency [2] | outcome [3] | Potency [4] | Potency [5] | Potency [6] | outcome [7] | outcome [8] | outcome [9] | outcome [10] | outcome [11] | outcome [12] | outcome [13] | outcome [14] | outcome [15] | outcome [16] | outcome [17] | outcome [18]

CC(C)(O)C#CC(C)(C)O
inactive: outcome [1] | Potency [2] | outcome [3] | Potency [4] | Potency [5] | Potency [6] | outcome [7] | outcome [8] | outcome [9] | outcome [10] | outcome [11] | outcome [12] | outcome [13] | outcome [14] | outcome [15] | outcome [16] | outcome [17] | outcome [18]

CC(C(=O)O)c1ccc(CC2CCCC2=O)cc1 (configuration not stated)
inactive: outcome [1] | Potency [2] | outcome [3] | Potency [4] | Potency [5] | Potency [6] | outcome [7] | outcome [8] | outcome [9] | outcome [10] | outcome [11] | outcome [12] | outcome [13] | outcome [14] | outcome [15] | outcome [16] | outcome [17] | outcome [18]

O=C1NC(=O)[C@@]2(CCOc3ccc(F)cc32)N1
inactive: outcome [1] | Potency [2] | outcome [3] | Potency [4] | Potency [5] | Potency [6] | outcome [7] | outcome [8] | outcome [9] | outcome [10] | outcome [11] | outcome [12] | outcome [13] | outcome [14] | outcome [15] | outcome [16] | outcome [17] | outcome [18]

CCN1CCC[C@H]1CNC(=O)c1cc(S(N)(=O)=O)ccc1OC
inactive: outcome [1] | Potency [2] | outcome [3] | Potency [4] | Potency [5] | Potency [6] | outcome [7] | outcome [8] | outcome [9] | outcome [10] | outcome [11] | outcome [12] | outcome [13] | outcome [14] | outcome [15] | outcome [16] | outcome [17] | outcome [18] | Potency [19]

OC[C@]1(O)OC[C@@H](O)[C@H](O)[C@@H]1O
inactive: outcome [1] | Potency [2] | outcome [3] | Potency [4] | Potency [5] | Potency [6] | outcome [7] | outcome [8] | outcome [9] | outcome [10] | outcome [11] | outcome [12] | outcome [13] | outcome [14] | outcome [15] | outcome [16] | outcome [17] | outcome [18]

O=C(O)COc1nn(Cc2ccccc2)c2ccccc12
inactive: outcome [1] | Potency [2] | outcome [3] | Potency [4] | Potency [5] | Potency [6] | outcome [7] | outcome [8] | outcome [9] | outcome [10] | outcome [11] | outcome [12] | outcome [13] | outcome [14] | outcome [15] | outcome [16] | outcome [17] | outcome [18] | Potency [19] | Potency [20]

CCCCCCCCCCCCCC=O
inactive: activation [1] -3.36% [at 8.3 µM] | activation [2] 2.51% [at 8.08 µM] | activity change, negative = cytotoxicity [3] 18.4% [at 8.08 µM] | activity, negative = cytotoxicity [4] 13.3% [at 8.08 µM] | activity change, negative = cytotoxicity [5] 12.2% [at 8.08 µM] | ratio activity, negative = MMP loss [6] 25.8% [at 8.08 µM] | fluorescence, relative to Rose Bengal [7] 0.0167% [at 3.72 µM] | fluorescence, % of fluorescein control [8] 0.0875% [at 3.72 µM] | fluorescence, % of triamterene [9] -0.166% [at 3.72 µM] | fluorescence, % of fluorescent control [10] -0.804% [at 3.72 µM] | fluorescence, % of fluorescein [11] 0.0656% [at 3.72 µM] | fluorescence, % of fluorescent control [12] -0.0434% [at 3.72 µM] | activity change [13] -0.0074% [at 3.72 µM] | fluorescence, % of fluorescent control [14] 0.0516% [at 3.72 µM] | fluorescence, % of Rose Bengal [15] 0.0058% [at 3.72 µM] | fluorescence, % of fluorescent control [16] -0.0093% [at 3.72 µM] | fluorescence, % of fluorescein control [17] 0.0349% [at 3.72 µM] | fluorescence, % of fluorescent control [18] -0.0327% [at 3.72 µM]

N=C(N)c1ccc(OCCCOc2ccc(C(=N)N)cc2)cc1
inactive: outcome [1] | Potency [2] | outcome [3] | Potency [4] | Potency [5] | Potency [6] | outcome [7] | outcome [8] | outcome [9] | outcome [10] | outcome [11] | outcome [12] | outcome [13] | outcome [14] | outcome [15] | outcome [16] | outcome [17] | outcome [18] | Potency [19]

CCCN(CCC)CCc1cccc2c1CC(=O)N2
inactive: outcome [1] | Potency [2] | outcome [3] | Potency [4] | Potency [5] | Potency [6] | outcome [7] | outcome [8] | outcome [9] | outcome [10] | outcome [11] | outcome [12] | outcome [13] | outcome [14] | outcome [15] | outcome [16] | outcome [17] | outcome [18] | Potency [19]

CCCCCCCCS(=O)(=O)Cl
inactive: outcome [1] | Potency [2] | outcome [3] | Potency [4] | Potency [5] | Potency [6] | outcome [7] | outcome [8] | outcome [9] | outcome [10] | outcome [11] | outcome [12] | outcome [13] | outcome [14] | outcome [15] | outcome [16] | outcome [17] | outcome [18] | Potency [19]

NC(=O)COCCN1CCN(C(c2ccccc2)c2ccc(Cl)cc2)CC1 (configuration not stated)
inactive: outcome [1] | Potency [2] | outcome [3] | Potency [4] | Potency [5] | outcome [7] | outcome [8] | outcome [9] | outcome [10] | outcome [11] | outcome [12] | outcome [13] | outcome [14] | outcome [15] | outcome [16] | outcome [17] | outcome [18] | Potency [19] | Potency [20]

ClC(Cl)(Br)Br
inactive: outcome [1] | Potency [2] | outcome [3] | Potency [4] | Potency [5] | outcome [7] | outcome [8] | outcome [9] | outcome [10] | outcome [11] | outcome [12] | outcome [13] | outcome [14] | outcome [15] | outcome [16] | outcome [17] | outcome [18] | Potency [19] | Potency [20]

O=[N+]([O-])c1ccc(F)cc1F
inactive: outcome [1] | Potency [2] | outcome [3] | Potency [4] | Potency [5] | Potency [6] | outcome [7] | outcome [8] | outcome [9] | outcome [10] | outcome [11] | outcome [12] | outcome [13] | outcome [14] | outcome [16] | outcome [17] | outcome [18]

CC/C=C\CC/C=C/C(OCC)OCC
inactive: outcome [1] | Potency [2] | outcome [3] | Potency [4] | Potency [5] | outcome [7] | outcome [8] | outcome [9] | outcome [10] | outcome [11] | outcome [12] | outcome [13] | outcome [14] | outcome [15] | outcome [16] | outcome [17] | outcome [18] | Potency [19]
